PubChem BioAssay AID493210 (National Center for Advancing Translational Sciences (NCATS), 2011)
Some of the results follow. Calls of active or inactive are those of the source. Calls follow the shape of the full dose curve.

Biological target: Aldehyde dehydrogenase 1A1 (Homo sapiens) (UniProt P00352)
Assay: Inhibitors of Aldehyde Dehydrogenase 1 (ALDH1A1): Followup Confirmation and Counterscreen
Settings: purified ALDH1A1, NADH fluorescence, propionaldehyde/NAD+
From the text: Aldehyde dehydrogenase 1 (ALDH1A1) catalyzes the NAD+ dependent oxidation of a variety of endogenous and exogenous aldehydes to the corresponding carboxylic acids. The enzyme is the critical step in the metabolic activation of retinoic acid, which plays essential roles as nuclear receptor ligand. […] See [1] through for more information on ALDH1A1. Inhibition of ALDH1A1 activity was screened by utilizing propionaldehyde as an electron donor and NAD+ as an electron acceptor/cofactor. An increase in the fluorescence intensity due to conversion of NAD+ to NADH was used to measure the enzyme activity. See [5] for screening methodology used. References: [1] Manzer R, Qamar L, Estey T, Pappa A, Petersen DR, Vasiliou V. Molecular cloning and baculovirus expression of the rabbit corneal aldehyde dehydrogenase (ALDH1A1) cDNA. DNA Cell Biol. 2003 May;22(5):329-38. […] Quantitative high-throughput screening: a titration-based approach that efficiently identifies biological activities in large chemical libraries. […]
Buffer: 100 mM Hepes pH 7.5, 0.01% Tween 20. […] The plates were immediately transferred to and read twice on ViewLux High-throughput CCD imager (Perkin-Elmer) 20 minutes apart using 360 nm excitation and 450 nm emission fluorescence protocol. The fluorescence intensity difference between the second and the first time points was used to compute reaction progress.

Aldehyde dehydrogenase 1A1 (Homo sapiens), sequence (P00352 whole entry, looked up): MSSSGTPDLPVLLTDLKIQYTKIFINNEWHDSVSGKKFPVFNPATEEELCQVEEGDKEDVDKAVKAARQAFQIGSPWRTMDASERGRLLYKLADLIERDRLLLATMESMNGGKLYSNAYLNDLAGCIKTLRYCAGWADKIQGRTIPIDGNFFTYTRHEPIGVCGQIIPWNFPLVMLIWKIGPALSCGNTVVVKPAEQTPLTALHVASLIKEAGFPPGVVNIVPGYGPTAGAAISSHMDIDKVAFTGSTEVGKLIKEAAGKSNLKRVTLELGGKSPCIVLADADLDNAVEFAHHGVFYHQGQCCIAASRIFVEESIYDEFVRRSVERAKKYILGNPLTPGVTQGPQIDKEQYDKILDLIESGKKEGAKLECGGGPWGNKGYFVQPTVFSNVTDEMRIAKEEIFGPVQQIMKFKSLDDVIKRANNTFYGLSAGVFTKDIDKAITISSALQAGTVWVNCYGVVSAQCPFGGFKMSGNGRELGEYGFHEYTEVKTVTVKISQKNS

## C[C@]12CC[C@@H]3C(=CCc4cc(O)ccc43)[C@@H]1CCC2=O
  Potency: 501 nM (active)
